GPR151 ag = human GPR151 activation; Q8TDV0; PathHunter beta-arrestin GPR151 cells, luminescence; activation, % at 11.2 µM; 650,000 tested, 1% active; in the data active = activation above about 4.9%;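 note: 0% = median of compound wells and 100% = cells with positive control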
Target sequence (Q8TDV0 whole entry, looked up): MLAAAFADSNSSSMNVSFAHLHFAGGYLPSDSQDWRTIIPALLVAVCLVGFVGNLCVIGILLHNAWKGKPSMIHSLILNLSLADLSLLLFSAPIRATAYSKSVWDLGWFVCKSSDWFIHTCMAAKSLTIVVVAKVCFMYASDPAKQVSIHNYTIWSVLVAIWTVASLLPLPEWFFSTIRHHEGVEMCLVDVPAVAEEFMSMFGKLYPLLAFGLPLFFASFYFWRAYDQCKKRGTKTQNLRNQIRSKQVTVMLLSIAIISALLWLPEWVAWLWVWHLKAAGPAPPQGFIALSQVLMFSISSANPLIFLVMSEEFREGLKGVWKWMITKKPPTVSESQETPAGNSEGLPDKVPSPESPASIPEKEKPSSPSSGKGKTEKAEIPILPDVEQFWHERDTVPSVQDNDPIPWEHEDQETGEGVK
FBW7 act = human FBW7 E3 ligase activation, primary screen | normalized activity (activation), % at 26.1 µM | AID 1259310 | Q969H0 | AlphaScreen FBW7–phospho-cyclin E peptide binding, activator screen | 650,000 tested, 0.13% active; in the data active = normalized activity above about 1.9%;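 note: purified mutant Fbw7 with reduced substrate affinity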
MITF inh = human MITF inhibition, primary screen; inhibition, % at 2.6 µM; O75030; AID 1259374; AlphaScreen MITF homodimerization, bead proximity signal; 650,000 tested, 0.91% active; in the data active = inhibition above about 50%;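 note: 0% = vehicle wells with protein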
TEAD-YAP block = TEAD-YAP interaction inhibition; HEK-TIYL cells, TEAD-Gal4/YAP UAS-luciferase luminescence; inhibition, % at 9.12 µM; 640,000 tested, 1.4% active; in the data active = inhibition above about 32%;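 note: 0% = median of test compound wells and 100% = reference inhibitor wells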
* = called active by the depositor; . = not tested or not shown; ! = not active in a repeat. Hits are enriched below; roughly 3.5% of the tested compounds scored in any of these assays.

SMILES | GPR151 ag | FBW7 act | MITF inh | TEAD-YAP block
S=C(Nc1ccc(Cl)cc1)Nc1ccccn1 | 0 | 0 | 1 | -27
CN1CCN(CCCNc2ccnc3cc4ccccc4cc23)CC1 | -1 | 0 | 8 | 75*
Cc1noc(/C=C/c2ccco2)c1S(=O)(=O)N1CCC(C(=O)Nc2nccs2)CC1 | 0 | 0 | 58* | -12
N#Cc1cc2c(N)c(C(=O)c3ccc4c(c3)OCO4)sc2nc1N | 1 | 5.1* | -1 | -1
Cc1ccccc1Cn1nc(C)c(NC(=O)c2cc(C3CC3)on2)c1C | 0 | 2.1* | -2 | 4
Cc1cc(C)c2c(N)c(C(=O)Nc3ccccn3)sc2n1 | -5 | 0 | -2 | 95*
COc1ccc(CNc2ncc(-c3ccccc3CN(C)C)n3ccnc23)cc1 | 0 | 0 | -13 | -11
COCCOC(=O)C1=C(C)NC2=C(C(=O)CC(c3ccc(OC)c(OC)c3)C2)C1c1cccc(C)c1 (centres undefined) | 1 | 0 | 4 | 43*
COC(=O)c1ccc(NC(=O)c2ccc(C)cc2Cl)cc1 | -1 | 0 | 8 | -26
Cc1ccccc1CN1CCN(Cc2cccc3ccccc23)CC1 | 0 | 0 | 79* | -6
COc1ccc(C2C(C#N)=C(N)N(c3ccc(C)cc3)C3=C2C(=O)CC(C)(C)C3)cc1OC (centres undefined) | -1 | 0 | 0 | 54*
CCc1cc(OCCCNCCN2CCOCC2)ccc1Cl | -1 | 0 | 48 | -7
COC(=O)c1sc2nc3c(c(-c4cccs4)c2c1N)CCC3 | 1 | 1 | -4 | 2
CN(C)C1C(=O)C(C(N)=O)=C(O)C2(O)C(=O)C3=C(O)c4c(O)ccc(Cl)c4C(O)C3CC12 (centres undefined) | 1 | 0 | 36 | .
c1ccc2oc(-c3ccc(Oc4ccc(-c5nc6ccccc6o5)cc4)cc3)nc2c1 | 1 | 0 | -7 | -1
COc1ccc(C(C#N)N2CCCCCC2)cc1OC (centres undefined) | -1 | 2.0* | 14 | -1
CC1Cc2ccccc2N1C(=O)CNCCN(C)C (centres undefined) | 0 | 0 | -3 | -7
CC1CCCC(N2CCN(C3CCN(Cc4ccccc4)CC3)CC2)C1 (centres undefined) | 0 | 0 | 34 | 12
O=c1/c(=C\c2ccc([N+](=O)[O-])cc2)sc2nc(-c3cccs3)nn12 | -1 | 0 | 10 | -10
CCC(=O)NC(c1ccc(OC)cc1)c1ccc2cccnc2c1O (centres undefined) | 0 | -2 | 63* | 32*
COc1ccc(-c2c(C)n([O-])c3c([n+]2=O)CCC3)cc1 | -2 | 0 | 13 | -2
Oc1ccc(CCNc2nc(NCc3cccnc3)nc3c2ncn3-c2ccccc2)cc1 | -2 | 0 | 10 | 54*
O=C(Nc1ccncc1)c1cccs1 | -1 | 0 | 7 | -3
Oc1ccc(C2CC(c3c(O)ccc4ccccc34)=NN2)cc1 (centres undefined) | -10 | 0 | -1 | 88*
CN(C)CCNc1ccnc2c(-c3ccccc3F)cnn12 | -2 | 0 | -3 | 63*
SMILES | GPR151 ag | FBW7 act | MITF inh | TEAD-YAP block
Cc1cccc(-c2c(C#N)cnc3cc(C)nn23)c1 | 0 | 0 | -7 | 33*
CCOC(=O)C1=C(C)N=c2s/c(=C\c3ccc(OC(C)C)c(OCC)c3)c(=O)n2C1c1ccccc1OC(C)C (centres undefined) | 0 | 0 | 19 | 1
COc1ccc2oc(-c3cccs3)cc(=O)c2c1 | -6 | 0 | 3 | 43*
COc1ccc(CC(=O)Nc2ccc3oc(-c4ccccc4)nc3c2)cc1 | 0 | 0 | 5 | -15
COc1ccc(C(C)NC(=O)c2cccnc2)cc1OC (centres undefined) | 0 | 0 | 11 | 7
Cn1c(C(=O)Nc2ccc3c(c2)OCO3)cc2c(=O)n3ccccc3nc21 | -1 | 0 | 7 | -2
COC(=O)CCC(=O)NC(=S)Nc1sc(C)c(C)c1C(N)=O | 2 | 0 | -10 | 52*
COc1ccc(OC)c(Cc2nnc(CCC(=O)NC3CC(C)(C)CC(C)(C)C3)o2)c1 | -3 | 0 | 9 | -33
NNc1nncc2ccccc12 | -1 | 1 | 5 | 37*!
CC(=O)c1c(C)[nH]c(C(=O)COC(=O)c2c(C)nn(-c3ccccc3)c2C)c1C | 3 | 0 | 22 | 49*
Cn1nc(CC(=O)Nc2ccc(Oc3ccccc3)cc2)c2ccccc2c1=O | 3 | 0 | 5 | 40*
CC1CCN(C(=O)CN2C(=O)NC(Cc3ccccc3)(Cc3ccccc3)C2=O)CC1 | -2 | 0 | 4 | 6
COc1ccc(C(=O)N2CCN(Cc3ccc(Br)cc3)CC2)cc1 | 1 | 0 | 44 | 31
O=C(/C=C/Nc1ccc(I)cc1)c1ccco1 | -1 | 0 | -8 | 19
COc1cc(C=C2C(=O)OC(C)(C)OC2=O)ccc1OCCc1ccccc1 | -8 | 1 | 17 | 31
O=C(O)c1cccc(NC(=O)c2ccc(Br)cc2)c1 | -10 | 0 | 15 | -33
Nc1ccc2oc(-c3cccc4c(Br)cccc34)nc2c1 | 4 | 0 | 4 | 65*
O=C(N/N=C/c1c(O)ccc2ccccc12)c1cccnc1 | 0 | 0 | 70* | 81*
Cc1ccc(NC(=O)COc2cc(=O)n3ccccc3n2)cc1F | -1 | 0 | 19 | -13
C=CCc1cccc(/C=N/NC(=O)c2ccccc2O)c1O | -1 | 0 | 13 | 42*
COc1ccc(N2C(=O)CC(S/C(N)=N/N=C(\C)c3ccc(OC)c(F)c3)C2=O)cc1 (centres undefined) | -1 | 0 | -19 | 2
Oc1cccc(-c2cnc3ccc(NC4CCOCC4)nn23)c1 | 0 | 2.2* | 9 | 33*
COc1ccc(C2CC(=O)C=C(Nc3cc(Cl)ccc3O)C2)cc1 (centres undefined) | 0 | 2.1* | 4 | 3
C/C(=N\NC(=O)c1cc(-c2cccnc2)nc2ccccc12)c1ccccc1O | 2 | 0 | 6 | 41*
CC1(C)C(=O)Nc2ccccc2N1C(=O)COC(=O)Cn1[nH]c(=O)c2ccccc2c1=O | -1 | 0 | -6 | 1
SMILES | GPR151 ag | FBW7 act | MITF inh | TEAD-YAP block
CCC(=O)Nc1c(C)nn(-c2ccc(C)c(C)c2)c1C | -1 | 0 | -2 | -27
COCC(=O)N(CC1CCCO1)c1nnc(C)s1 (centres undefined) | -4 | 0 | 5 | 34*
O=C(CNc1ccc(I)cc1)N/N=C/c1ccc(O)cc1O | -1 | 0 | 10 | 56*
COc1ccc(CCNc2nc(Nc3ccc(N4CCOCC4)cc3)nc3nc[nH]c23)cc1 | 3 | 0 | 15 | 49*
CSc1nnc(N2C(=O)CC(c3ccccc3F)C3=C2CC(C)(C)CC3=O)s1 (centres undefined) | 0 | 0 | 21 | -3
C/C(=C/C(=O)O)C(=O)NCc1ccc(C)cc1 | 2 | 1 | 9 | 2
CC(C)(C)c1ccc(C(=O)Nc2ccc3nc(SCC(=O)NCCc4ccccc4)sc3c2)cc1 | 1 | 0 | 12 | -3

Screening data deposited in PubChem BioAssay by The Scripps Research Institute Molecular Screening Center.
